From PubChem BioAssay
Rows were chosen to be rich in hits. Some 2.4% of all compounds tested hit in one or more screens of this group.
p53ts 32C tox: p53ts cell cytotoxicity, permissive temperature; H1299-p53A138V at 32C, ATP luminescence viability, 24 h; Potency, µM (series often up to 46.1 µM), without a hit: top-dose activity change, negative = cytotoxicity, actives largely listed as cytotoxic; 0.93% of 130,000 active; AID 924;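 note: 0% = DMSO and -100% = full killing by reference compound; nearly all actives have a fitted effect of over 55% in size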
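Cells: H1299 p53ts (A138V), 600/well, pre-incubated 16–30 h at 37C. Cpd up to 46 uM, 24 h, 32C. Readout: ATPlite luminescence, 20 min RT. Normalization: DMSO vs tamoxifen 100 uM. AC50 by Hill equation.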
Imprint erasure: inducers of genomic imprint erasure in mouse ES cells | mouse ES Peg3-LacZ reporter, beta-gal luminescence, 40 h | 0.02% of 110,000 active | Potency, µM (titrated, usually from 60.7 µM), for the others: at the top dose activity change, positive = activation, most hits filed as activators | AID 1948
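Each well holds 300 Peg3LacZ-Neo (maternal) female ES cells incubated 40 h at 37C, 5% CO2. LacZ is measured by BetaGlo luminescence, with AC50 and maximum efficacy derived from dose-response curves.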
p53ts 39C kill: cytotoxicity in p53ts cells at nonpermissive temperature; 1.5% of 130,000 active; AID 902; H1299-p53A138V viability at 39C, ATP luminescence, 24 h; Potency, µM (top dose mostly 46.1 µM), for inactives: top-dose activity change, negative = cell killing, most hits filed as cytotoxic; note: % is set by controls: 0 for no effect and ±100 for the full control effect; nearly all actives have a fitted effect of over 55% in size
IkB sig inh: inhibitors of IkB signaling in ABC-DLBCL cells | ABC-DLBCL IkBa-CBG/CBR dual luciferase ratio, 4 h; response scale: scaled: untreated 0%, proteasome inhibitor 100% | Potency, µM (top dose mostly 57.1 µM), for the others: top-dose IkBa stabilization activation | 0.04% of 110,000 active | AID 445; active = well fitted curve in the direction sought with a large enough effect in the signal ratio, not every such curve was filed as active; inconclusive = small, poorly fitted or top-dose-only effect, or a change in a side signal; the % refers to the signal ratio;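 note: the direction sought is a rising ratio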
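Curves were fitted separately to fusion (green), unfused (red) and ratio luminescence, then classed by r2, magnitude and activity. Cells: OCI-Ly3, 4 h compound plus doxycycline at 37C; 10 uM MG-132 defined full response.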
Luciferase inh: firefly luciferase inhibition. P08659. purified firefly luciferase, luminescence, 8 min. Potency, µM (titrated, usually from 57.1 µM), inactives show at the highest dose activity change, negative = inhibition, hits mostly inhibitors. 2.2% of 72,000 active; note: % is set by controls: 0 for no effect and ±100 for the full control effect; nearly all actives have a fitted effect of over 40% in size
Target sequence (P08659 whole entry, looked up): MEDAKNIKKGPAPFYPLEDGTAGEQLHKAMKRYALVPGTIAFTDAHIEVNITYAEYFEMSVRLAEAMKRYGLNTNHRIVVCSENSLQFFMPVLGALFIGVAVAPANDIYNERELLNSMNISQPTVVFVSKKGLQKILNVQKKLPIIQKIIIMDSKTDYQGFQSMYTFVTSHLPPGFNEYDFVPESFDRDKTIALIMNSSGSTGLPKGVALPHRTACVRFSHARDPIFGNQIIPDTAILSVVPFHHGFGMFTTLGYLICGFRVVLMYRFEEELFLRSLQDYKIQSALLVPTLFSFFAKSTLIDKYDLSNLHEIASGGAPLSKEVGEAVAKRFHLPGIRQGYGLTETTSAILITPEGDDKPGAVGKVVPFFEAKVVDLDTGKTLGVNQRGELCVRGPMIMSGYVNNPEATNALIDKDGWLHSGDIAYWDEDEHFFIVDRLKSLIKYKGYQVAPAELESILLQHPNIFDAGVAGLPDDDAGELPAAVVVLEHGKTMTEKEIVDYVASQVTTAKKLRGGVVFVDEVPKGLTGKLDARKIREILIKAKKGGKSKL
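Substrate buffer containing 10 uM ATP (pH 7.2 imidazole, Mg2+, KCl, detergent, BSA) is dispensed, compound pinned in, then luciferase/luciferin detector mix added. After 8 min at ambient temperature, light output is measured.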
* hit, by the source's call; u = inconclusive; x = not tested or not shown; [ ] = remark or other dose. Unless noted, calls come from the whole dose curve; as a rule, active = well fitted curve in the direction sought with a large enough effect; inconclusive = small, poorly fitted or top-dose-only effect, or another doubt; inactive = no such curve, though single readings can be large; an effect the other way counts as inactive or inconclusive. Potency is the fitted concentration of half-maximal effect.

SMILES | p53ts 32C tox | Imprint erasure | p53ts 39C kill | IkB sig inh | Luciferase inh
CC(=O)c1cccc(NC(=O)c2cnn3ccccc23)c1 | u | -80% | u | 2% | 13µM*
Cc1cc(NC(=O)c2oc3ccccc3c2C)ccc1-n1cnnn1 | -19% | -17% | u | u | 10µM*
c1ccc(-c2cccc(N3CC[C@@]4(CCCNC4)C3)c2)cc1 | u | x | 16µM* | 0%[11.4 µM] | -15%[11.4 µM]
c1ccc2c(c1)NC1(CCCC1)n1c-2nc2ccccc21 | -29% | -72% | u | 0% | 25µM*
Cc1nn(-c2ccccn2)c2c1-c1nc(N)ncc1CC2 | u | -12% | u | 2% | 10µM*
O=C(CN1CCN(c2ccccn2)CC1)Nc1ccc(Cl)c(C(F)(F)F)c1 | -1% | -4% | -6% | 1% | 4%
COc1ccc(NC(=O)C2CCN(S(=O)(=O)c3ccc4c(c3)CCCC(=O)N4)CC2)cc1OC | -2% | -9%[10.9 µM] | 14% | -2% | x
CCC(C)NC(=O)C1CCN(C(=O)c2cc3sccc3n2Cc2ccc(Cl)cc2)CC1 (stereo not given) | 12% | -20%[10.9 µM] | -15% | u | x
CC(C)(C)c1csc(NC(=O)c2ccc(Cl)s2)n1 | 18% | -19% | -9% | u | 16µM*
CN(c1ccccc1C(=O)Nc1ccc2c(c1)OCCO2)S(C)(=O)=O | 7% | -7% | 0% | 1% | 2%
Cc1cc(=O)[nH]c2nnc(SCC(=O)Nc3cc(C(F)(F)F)ccc3Cl)n12 | -6% | -11%[10.9 µM] | -4% | -4% | x
Cc1nn(CC(=O)NC2CC2)c(=O)c2cc3cc(F)ccc3n12 | 2% | 13%[10.9 µM] | 7% | -2% | x
CC(=O)c1cccc(NC(=O)c2nc3ccccc3nc2N2CCCCC2)c1 | 12% | -11%[10.9 µM] | -10% | 0% | x
COc1cc(NC(=O)CCS(=O)(=O)c2nc(-c3cccs3)cc(C(F)(F)F)n2)cc(OC)c1OC | -19% | -8%[10.9 µM] | 13µM* | u | x
CN(C)C(=O)CCc1nc(-c2ccc(C(C)(C)C)cc2)no1 | 1% | -19% | 12% | 4% | 2%
Nc1ccc2oc(-c3cccc(Br)c3)nc2c1 | u | -63% | u | -5% | 7.9µM*
O=C(NCCCN1CCN(c2ccccc2F)CC1)c1cc2c(s1)-c1ccccc1OC2 | u | -11%[10.9 µM] | 13µM* | u | x
CC(=O)c1cccc(NC(=O)c2nc3ccccc3n(C)c2=O)c1 | 2.2µM* | -45%[10.9 µM] | 1.6µM* | u | x
CC(C)Nc1oc(-c2cccc3ccccc23)nc1C#N | -16% | -17% | -23% | -3% | 20µM*
O=S1(=O)C=C(Sc2nc3cc(Cl)ccc3o2)c2ccccc21 | 10µM* | -37% | 20µM* | u | -20%
COc1cccc(CCNc2ncnc3c2nnn3C)c1 | -13% | -5%[10.9 µM] | -7% | 1% | x
CC1CCN(c2nc3ccc(C(=O)NCc4ccc(Cl)cc4)cc3s2)CC1 | 9% | -8%[10.9 µM] | -7% | u | x
CC1(C)CCC2=C(O1)c1ccccc1C(=O)C2=O | 5µM* | -79% | 5µM* | u | -3%
COc1ccc(CNC(=O)Cc2c(C)c3c(cc(C)c4c(C)coc43)oc2=O)cc1 | 4% | -7%[10.9 µM] | -19% | u | x
O=S(=O)(/N=C(/Nc1cc(N2CCOCC2)ncn1)c1ccccc1)c1ccccc1 | u | -50% | u | 1% | 3.2µM*
SMILES | p53ts 32C tox | Imprint erasure | p53ts 39C kill | IkB sig inh | Luciferase inh
CCC(Sc1nc2c(sc3ccccc32)c(=O)n1CCc1ccc(OC)c(OC)c1)C(=O)N(CC)CC (stereo not given) | 13% | -13%[10.9 µM] | 5% | u | x
CCS(=O)(=O)c1ncc(Cl)c(C(=O)Nc2c(C(=O)Nc3cccc(C)c3)oc3ccccc23)n1 | u | -37%[10.9 µM] | 20µM* | u | x
Cc1c(C(=O)OC2CCC(C)CC2)[nH]c2c1C(=O)CCC2 (stereo not given) | 4% | -40% | -3% | u | 16µM*
Clc1ccccc1-c1nc(-n2ccnc2)c2ccccc2n1 | 14% | -20% | 74% | 0%[11.4 µM] | 1%[2.29 µM]
CC(C)c1ccc(-c2noc(SCC(=O)N3CCN(c4ccccc4F)CC3)n2)cc1 | u | -13%[10.9 µM] | 6.3µM* | -4% | x
COC(=O)c1ccc(C(=O)OC)c(NC(=O)c2ccc(-c3ccccc3)s2)c1 | -5% | 17%[10.9 µM] | 2% | 2% | x
Cc1ccccc1-c1noc(-c2ccc(N3CCN(C)CC3)c([N+](=O)[O-])c2)n1 | -5% | u | -27% | 2% | x
CCOc1ccc2nc(NC(=O)c3ccccc3)sc2c1 | 6.3µM* | -74%[10.9 µM] | u | u | x
Cc1ccc(C(=O)c2oc3ccccc3c2NC(=O)c2nc(S(C)(=O)=O)ncc2Cl)cc1F | -1% | -6%[10.9 µM] | -22% | u | x
CN(C)/C=C1/Sc2ccccc2C1=O | -2% | x | 6% | x | x
Cc1ccc(Nc2c(-c3ccccn3)nc3ccc(Br)cn23)cc1 | -7% | -6%[10.9 µM] | 17% | u | x
CCCN(Cc1cccs1)C(=O)Nc1cc(C)ccc1OC | 0% | -7%[10.9 µM] | u | u | x
CCOc1ccc(CCNC(=O)Cn2c(-c3cccs3)cc3cc(F)ccc32)cc1OCC | -17% | -10%[10.9 µM] | 7.9µM* | u | x
CSc1cccc(-n2nnc(-c3nsc(NC(=O)c4cccs4)n3)c2C)c1 | 1% | -36%[10.9 µM] | 13µM* | -3% | x
O=C(Nc1ccccc1)Nc1ccccc1 | u | -70% | u | 4% | x
Cc1ccc(NC(=O)N2CCC(C(=O)NCc3ccccc3)CC2)cc1 | 1% | -8% | 1% | 1% | 0%
CC(C)c1ccc(NC(=O)c2cc3c(=O)oc4ccccc4c3s2)cc1 | 3% | -7%[10.9 µM] | -23% | 0% | x
CCOC(=O)N/C(N)=N/c1nc2ccccc2s1 | u | -27% | u | u | 13µM*
COc1ccc(-c2cc(C(F)(F)F)nc(S(C)(=O)=O)n2)cc1 | u | -12%[10.9 µM] | 20µM* | 1% | x
COc1ccc(CCNC(=O)c2nc(SCc3ccccc3F)ncc2Cl)cc1OC | -10% | -24%[10.9 µM] | -9% | 2% | x
Cc1ccc(Cl)cc1N1CCN(C(=O)c2sc3nc4n(c(=O)c3c2C)CCC4)CC1 | 1% | -13%[10.9 µM] | -29% | -1% | x
COc1ccccc1Nc1nn2c(=O)c3ccc(C(=O)NCCc4ccccc4)cc3nc2s1 | 3.2µM* | -34%[10.9 µM] | 3.2µM* | u | x
Cc1ccc(C2CCN(C(=O)Nc3ccccc3)C2)cc1 (stereo not given) | u | -48% | u | u | 25µM*
O=C(c1cc(F)cc(F)c1)N1CCC(c2nc(-c3ccc(S(=O)(=O)N4CCCC4)cc3)no2)CC1 | -4% | -11%[10.9 µM] | -20% | u | x
COc1ccc(C(=O)Nc2nccs2)cc1OC | -16% | -14% | -4% | 0% | -7%
Cc1ccc(S(=O)(=O)c2cn(C)c3cc(N4CCCCCC4)c(F)cc3c2=O)cc1 | -7% | x | x | x | x
COC(=O)C1C(=O)c2c([nH]c(C(=O)OCC3CCCO3)c2C)CC1C (stereo not given) | 13µM* | -18% | u | -3% | 7.9µM*
